The text below walks through data of PubChem BioAssay.

Active and inactive are the calls of the source. Unless noted, no rule for the calls is given here.

The subject of test [1] is Wnt5a (protein binding on small-molecule microarray). The test can be described thus: small molecules binding Wnt5a protein – biophysical, small-molecule microarray, 635/667 nm fluorescence, primary screen (AID 1142).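 Also: fluorescence read at 667 nm with signal to noise per printed feature.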 As to conditions: 635 nm fluorescence, higher = more signal.
Test [2] can be described thus: ATP-based viability of Huh7 replicon cells – cell-based, CellTiter-Glo luminescence, basal, 48 h, cytotoxicity control for HCV replication inhibitor project, primary screen (AID 1143).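 Also: Huh7 hepatoma cells carrying a hepatitis C replication reporter with no stimulus; test concentration not given here.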 The conditions noted are these: higher = more signal, called active from +8 up or from −8 down. (In general: Replicon systems follow genome replication, usually without infectious particles.)

The nature of test [3]: Pseudomonas biofilm growth suppression – PAO1 strain, BacTiter-Glo luminescence, LB-PBS, primary screen (AID 1144). As to conditions: P. aeruginosa PAO1 biofilm, 12 h, higher = more signal.
The nature of test [4]: basal CRE-LacZ reporter activity in PC12 – cell-based, unstimulated, primary screen (AID 1145). As to conditions: no forskolin, luminescence, 4.5 h, higher = more signal, called active from +8 up or from −8 down.
A short description of test [5]: forskolin-driven CRE-LacZ activity in PC12 – cell-based, CRE-LacZ reporter, forskolin-stimulated, primary screen (AID 1146).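 Also: PC12 cells with 6xCRE LacZ reporter stimulated by forskolin 10 µM; beta-galactosidase reporter signal reflecting CREB driven transcription.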 The conditions noted are these: luminescence, 4.5 h, higher = more signal, called active from +8 up or from −8 down.
Test [6] concerns the target Streptavidin (Streptomyces avidinii) (UniProt P22629). Kind of test: compounds binding control protein streptavidin – biophysical, small-molecule microarray, 635/667 nm fluorescence, artefact control for SMM compound annotation, primary screen (AID 1147).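 Also: signal reflects streptavidin binding to arrayed compounds as a control protein.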 The conditions noted are these: higher = more signal.
Test [7] can be described thus: probe aInhba binding on compound microarray – biochemical, small-molecule microarray, 635/667 nm fluorescence, primary screen (AID 1148).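 Also: score merges 667nm spot fluorescence with signal-to-noise for antibody binding to printed compounds.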 The conditions noted are these: higher = more signal.
The target in test [8] is Torsin-1A (Homo sapiens) (UniProt O14656). Kind of test: TOR1A wild-type binding on microarray – cell lysate, small-molecule microarray, lysate, 635/667 nm, primary screen (AID 1149). The conditions noted are these: COS7 hTOR1A-WT lysate, 635 nm fluorescence, higher = more signal.
Chain of Torsin-1A (Homo sapiens) (O14656 whole entry, looked up): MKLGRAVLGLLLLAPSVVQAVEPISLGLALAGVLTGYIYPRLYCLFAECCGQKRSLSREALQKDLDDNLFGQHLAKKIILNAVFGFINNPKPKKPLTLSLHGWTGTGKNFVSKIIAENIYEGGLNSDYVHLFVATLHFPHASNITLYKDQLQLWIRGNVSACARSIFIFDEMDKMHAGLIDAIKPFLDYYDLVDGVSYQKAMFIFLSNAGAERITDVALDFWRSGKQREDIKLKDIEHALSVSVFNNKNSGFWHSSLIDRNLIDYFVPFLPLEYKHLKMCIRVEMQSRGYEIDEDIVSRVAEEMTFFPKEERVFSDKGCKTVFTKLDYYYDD
For test [9] the target is unchanged. Kind of test: torsin A mutant lysate binding on microarrays – cell lysate, small-molecule microarray, COS7 lysate, 635/667 nm fluorescence, primary screen (AID 1150).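 Also: score pools 667 nm emission and signal to noise measuring lysate protein binding.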 As to conditions: COS7 hTOR1A mutant lysate, 635 nm fluorescence, higher = more signal.
Test [10] relates to Sonic hedgehog protein (Shh). The test can be described thus: Sonic hedgehog microarray binding compounds – biochemical, small-molecule microarray, 635/667 nm fluorescence, primary screen (AID 1151).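 Also: Shh protein binding to compounds spotted on small-molecule microarray slides; score combines spot fluorescence intensity with signal-to-noise across triplicate slides.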 As to conditions: 635 nm fluorescence, higher = more signal.

Chain of Streptavidin (Streptomyces avidinii) (P22629 whole entry, looked up): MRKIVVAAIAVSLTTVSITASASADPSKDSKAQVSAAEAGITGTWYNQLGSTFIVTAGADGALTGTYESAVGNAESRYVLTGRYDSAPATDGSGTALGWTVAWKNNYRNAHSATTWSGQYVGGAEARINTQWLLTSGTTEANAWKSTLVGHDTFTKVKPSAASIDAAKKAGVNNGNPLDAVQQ

Take `COC(=O)c1c2oc(c1C(=O)OC)C(=O)N[C@H](Cc1ccccc1)Cn1nncc1C1(CCCCC1)NC(=O)N[C@H](CO)CC2`: the composite z-score in test [1] was 0.159; in [6], 0.412; in test [7], 0.0154; in [8], -0.0688; in test [9], -0.0459; in test [10], 0.798. Besides, the z-score in [2] is -0.11 (inactive); in test [3], -0.318 (inactive); in test [4] it was 1.75 (inactive); in test [5] it was 0.154 (inactive).

Regarding `O=P(NCC1(CC2(c3ccccc3)CO2)CC1)(c1ccccc1)c1ccccc1` (stereo not given), the composite z-score was -0.402 in test [1]; -0.767 in [6]; -0.0448 in test [7]; -0.87 in test [8]; -0.754 in [9]; -1.41 in test [10]. The z-score is -0.814 (inactive) in test [2], 0.318 (inactive) in [3], 0.197 (inactive) in [4] and 1.13 (inactive) in test [5].

Regarding `COc1ccc(C#Cc2ccc3c(c2)[C@]2(C(=O)N3)[C@H](c3ccc(OCCO)cc3)N3[C@H](c4ccccc4)[C@H](c4ccccc4)OC(=O)[C@H]3[C@@H]2C(=O)Nc2nc3ccccc3s2)cc1`, the composite z-score stood at 0.603 in test [1]; 1.07 in test [6]; 0.143 in [7]; 1.15 in test [8]; 0.564 in [9]; 1 in test [10]. In addition, the z-score in test [2] is -2.92 (inactive); in [3] it was -1.54 (inactive); in test [4], 0.918 (inactive); in test [5], -0.203 (inactive).

As to `O=C(NCc1ccccc1)[C@@H]1c2ccccc2C(=O)N(Cc2cc(F)cc(C(F)(F)F)c2)[C@H]1c1ccc(CO)cc1`, the composite z-score worked out at 0.0748 in [1]; 0.0709 in [6]; 0.0227 in test [7]; 0.484 in test [8]; 0.426 in test [9]; 1.15 in [10]. Besides, the z-score in test [2] is -1.26 (inactive); in [3], 0.339 (inactive); in test [4], -0.0888 (inactive); in test [5] it was -1.61 (inactive).

As for `O=C1O[C@H](c2ccccc2)[C@H](c2ccccc2)N2[C@H]1[C@@H](C(=O)Nc1nc3ccccc3s1)[C@]1(C(=O)Nc3ccc(C#CC4=CCCCC4)cc31)[C@H]2c1ccc(OCCO)cc1`, the composite z-score in test [1] came to 0.706; in test [6], 1.73; in test [7] it was 0.417; in test [8], 0.0608; in [9], 0.407; in test [10] it was 0.598. Moreover, the z-score in test [2] was -1.3 (inactive); in test [3] it was -0.711 (inactive); in test [4], 0.128 (inactive); in test [5], 0.205 (inactive).

Regarding `CC(C)C[C@@H]1NC(=O)[C@@H]2C[C@H](C(=O)NCCCCN(C)C)[C@H](c3ccc(O)cc3)N2C1=O`, the composite z-score in [1] was -0.341; in test [6], -0.466; in test [7], -0.0624; in test [8], 0.0266; in test [9], -0.271; in test [10] it was 0.273. The z-score in [2] is 0.446 (inactive); in [3], -0.0311 (inactive); in [4] it was -0.532 (inactive); in [5] it was -0.0914 (inactive).

On to `COCCOC(=O)N1C(=O)[C@@]2(c3cc(C#CCCO)ccc31)[C@H](C(=O)NC[C@H](O)c1ccccc1)[C@H]1C(=O)O[C@H](c3ccccc3)[C@H](c3ccccc3)N1[C@@H]2c1ccc(OCCO)cc1`, for which the composite z-score is 0.041 in test [1]; 0.738 in test [6]; 0.0444 in [7]; 0.269 in test [8]; 0.126 in [9]; 1.85 in test [10]. Further, the z-score in test [2] was -3.14 (inactive); in test [3], -1.71 (inactive); in test [4], -1.97 (inactive); in [5], -1.18 (inactive).

In the case of `O=C1C[C@@](C(=O)O)(c2ccc([N+](=O)[O-])cc2)[C@@H](c2ccc(CO)cc2I)N1C1CCCCC1`, the composite z-score in [1] was 0.45; in test [6], 0.988; in test [7] it was 0.0905; in test [8], -0.757; in test [9], 0.206; in test [10], -0.196. In addition, the z-score was -4.77 (inactive) in [2], -2.27 (inactive) in [3], -0.619 (inactive) in [4] and -0.598 (inactive) in test [5].

Consider `CC(C)OC(=O)C1=CCC(c2cccc(Cl)c2)O1` (stereo not given), for which the composite z-score was -0.593 in test [1]; 0.245 in test [6]; -0.191 in test [7]; 1.07 in test [8]; -0.268 in test [9]; -1.49 in [10]. In addition, the z-score in test [2] was -5.17 (inactive); in [3] it was -2.12 (inactive); in [4], -0.471 (inactive); in test [5] it was -0.154 (inactive).

As for `O[C@@H](Cc1ccccc1)[C@@H](/C=C/c1ccccc1)NCc1ccccc1Br`, the composite z-score in test [1] is -1.01; in [6], -0.736; in test [7], -0.205; in test [8], -2.13; in test [9], -1.9; in test [10], -1.08. Further, the z-score in test [2] was -0.626 (inactive); in [3], -0.662 (inactive); in test [4], 2.67 (inactive); in test [5], -2.09 (inactive).

Turning to `CC(C)N1C(=O)c2ccccc2[C@](C)(C(=O)NCCCN(C)C)[C@@H]1c1ccc(CO)cc1`, the composite z-score in test [1] was -0.265; in test [6], 0.578; in test [7], -0.204; in test [8], 3.98; in test [9] it was 3.56; in test [10], 0.0142. The z-score in test [2] is 0.17 (inactive); in test [3], 0.352 (inactive); in test [4], -0.0888 (inactive); in test [5], -0.297 (inactive).

As to `O=C1C2C=CC(C(O)c3ccc(-c4ccccc4)s3)N(Nc3ccccc3F)C2C(=O)N1c1ccccc1` (stereo not given), the composite z-score in test [1] is 0.26; in test [6] it was 1.06; in [7] it was -0.205; in test [8], 0.254; in test [9], 0.404; in test [10] it was 0.433. Further, the z-score was 0.0093 (inactive) in [2], -0.729 (inactive) in test [3], 0.629 (inactive) in test [4] and 0.383 (inactive) in [5].

For the compound `Cc1ccc(S[C@]2(C(=O)NCCCN(C)C)CC(=O)N(Cc3ccccc3)[C@@H]2c2ccc(CO)cc2)cc1`, the composite z-score in test [1] is -0.2; in [6], -0.689; in test [7], -0.0494; in test [8] it was -0.883; in test [9], -0.623; in [10], -1.02. The z-score in test [2] is -0.533 (inactive); in test [3], 0.294 (inactive); in [4], -0.232 (inactive); in test [5], 0.529 (inactive).

With `O=C1OCC=C[C@H]2OC34C=CCN(CCN5CCOCC5)C(=O)[C@H]3N(CCCCCCO)C(=O)[C@@H]4[C@@H]12` (stereo not given in full), the composite z-score in test [1] is 0.0272; in test [6], -0.278; in test [7], -0.0604; in test [8], 0.135; in test [9], -0.0406; in test [10], 0.572. Also, the z-score was -0.39 (inactive) in [2], 1.73 (inactive) in test [3], 0.862 (inactive) in [4] and -0.201 (inactive) in test [5].

For `CC(C)C(=C=CC[C@H](O)c1ccccc1OCCO)CCO`, the composite z-score in test [1] is -0.0207; in test [6] it was -0.366; in test [7], -0.101; in test [8] it was -0.0451; in [9], 0.408; in [10], 0.569. The z-score in [2] was -0.334 (inactive); in test [3] it was 0.00427 (inactive); in [4] it was 2.14 (inactive); in test [5], 1.49 (inactive).
